Test results taken from PubChem BioAssay (NCATS).
Results filed as inconclusive are left out. Calls of active or inactive are those of the source. Calls follow the shape of the dose curve; as a rule, active = well fitted curve in the direction sought with a large enough effect; inconclusive = small, poorly fitted or top-dose-only effect, or another doubt; inactive = no such curve, though single readings can be large; an effect the other way counts as inactive or inconclusive.

What was measured:
HACAT = test: qHTS assay to identify novel small-molecules to repurpose for Merkel cell carcinoma treatment (AID 1296009); conditions: MCC and control cell lines, CellTiter-Glo viability, 72 h; at 44.8 µM (top of the series) unless noted; also: nearly all actives have a fitted effect of over 60% in size
Method in brief: (§1)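 72 hr, 37 degree celsius; NPC 8-pt / MIPE 11-pt dose response; compound pinned in DMSO; CellTiter-Glo, 10 min RT, luminescence; normalized to no-cell and DMSO controls.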

NIH3T3 = test: as above; conditions: MCC and control cell lines, CellTiter-Glo viability, 72 h; at 44.8 µM (top of the series) unless noted
Method in brief: as §1

C33A = test: Primary qHTS to identify gynecologic anti-cancer compounds using libraries of approved drugs and bioactive compounds (AID 1345084); conditions: Gynecologic cancer cell panel viability, ATPlite luminescence, 48 h; series mostly up to 57.5 µM; also: nearly all actives have a fitted effect of over 55% in size
Method in brief: (§2)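 Five-point cytotoxicity, 48 h drug exposure at 37 C, 5% CO2, on cells seeded 16 h beforehand. ATP content read by ATPlite luminescence.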

CAOV3 = test: as above; conditions: Gynecologic cancer cell panel viability, ATPlite luminescence, 48 h; series mostly up to 57.5 µM
Method in brief: as §2

CASKI = test: as above; conditions: Gynecologic cancer cell panel viability, ATPlite luminescence, 48 h; series mostly up to 57.5 µM
Method in brief: as §2

Es-2 = test: as above; conditions: Gynecologic cancer cell panel viability, ATPlite luminescence, 48 h; series mostly up to 57.5 µM
Method in brief: as §2

HeLa = test: as above; conditions: Gynecologic cancer cell panel viability, ATPlite luminescence, 48 h; series mostly up to 57.5 µM
Method in brief: as §2

Hek293T = test: as above; conditions: Gynecologic cancer cell panel viability, ATPlite luminescence, 48 h, control line for the selectivity index; series mostly up to 57.5 µM
Method in brief: as §2

JEG-3 = test: as above; conditions: Gynecologic cancer cell panel viability, ATPlite luminescence, 48 h; series mostly up to 57.5 µM
Method in brief: as §2

Measured: Potency

Cc1cn(-c2cc(NC(=O)c3ccc(C)c(Nc4nccc(-c5cnccn5)n4)c3)cc(C(F)(F)F)c2)cn1
inactive: all assays above

CN1CCN(C(=O)c2cc3cc(Cl)ccc3[nH]2)CC1
inactive: all assays above

CCCCOc1nc(N)c2c(n1)N(Cc1cccc(CN3CCCC3)c1)CC(=O)N2
inactive: all assays above

CC(C)c1cc2c(c(O)c1O)[C@@]13CCCC(C)(C)C1[C@@H](O)[C@@H]2OC3=O (stereo partly specified)
inactive: all assays above

C[C@@H](NC(=O)c1cc(C(=O)N[C@@H](Cc2ccccc2)[C@H](O)CNC2CC2)cc(N(C)S(C)(=O)=O)c1)c1ccccc1
inactive: all assays above

NCCCCN(Cc1nc2ccccc2[nH]1)[C@H]1CCCc2cccnc21
inactive: HACAT inactive [at 17.4 µM] | NIH3T3 inactive [at 17.4 µM] | C33A | CAOV3 | CASKI | Es-2 | HeLa | Hek293T | JEG-3

COCCN1CCC(C(=O)NO)(S(=O)(=O)c2ccc(Oc3ccc(OC(F)(F)F)cc3)cc2)CC1
inactive: all assays above

CC1=CC(=O)CC(C)(C)[C@@]1(O)/C=C/C(C)O[C@@H]1O[C@H](CO)[C@@H](O)[C@H](O)[C@H]1O (stereo partly specified)
inactive: HACAT inactive [at 17.4 µM] | NIH3T3 inactive [at 17.4 µM] | C33A | CAOV3 | CASKI | Es-2 | HeLa | Hek293T | JEG-3

Cc1sc(C)c(C(=O)NC2(c3ccc(C(=O)O)cc3)CC2)c1Cc1ccc(C(F)(F)F)cc1
inactive: all assays above

CN1CCCC1Cc1c[nH]c2ccc(CCS(=O)(=O)c3ccccc3)cc12 (stereo unspecified)
inactive: all assays above

COC1OC(OC)C(O)(CCC2(C)C(C)CCC3(C)C2CC(O)C(O)C32CO2)C1O (stereo unspecified)
inactive: HACAT inactive [at 17.4 µM] | NIH3T3 inactive [at 17.4 µM] | C33A | CAOV3 | CASKI | Es-2 | HeLa | Hek293T | JEG-3

CC1(C)C2CC[C@@]34CC(CC[C@H]3[C@]2(C)CC[C@@H]1O[C@@H]1O[C@H](CO)[C@@H](O)[C@H](O)[C@H]1O)[C@](C)(O)C4 (stereo partly specified)
inactive: HACAT inactive [at 17.4 µM] | NIH3T3 inactive [at 17.4 µM] | C33A | CAOV3 | CASKI | Es-2 | HeLa | Hek293T | JEG-3

C/C=C/C(=O)OC1/C=C/C(O)C(OC(C)=O)CCC(=O)OC1C (stereo unspecified)
inactive: all assays above

COc1cc(C(CO)C(OC2OC(CO)C(O)C(O)C2O)c2ccc(O)c(OC)c2)ccc1O (stereo unspecified)
inactive: HACAT inactive [at 17.4 µM] | NIH3T3 inactive [at 17.4 µM] | C33A | CAOV3 | CASKI | Es-2 | HeLa | Hek293T | JEG-3
